# Screens (PubChem)
# Pf Dd2 inh: inhibitors of Plasmodium falciparum Dd2 growth; P. falciparum Dd2 growth, SYBR Green, 72 h; Potency, µM (series often up to 28.9 µM), inactives show at the top dose activity, negative = inhibition, usual class: inhibitors; 120,000 tested, 4.3% active; AID 1347417; active means well fitted inhibition curve with a large enough effect;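 further: plate controls were DMSO vehicle for no effect and reference drug for full effect; nearly all actives have a fitted effect of over 65% in size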
#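 Infected erythrocytes (Dd2, 0.3% parasitemia, 2.5% hematocrit final) are added to compound in RPMI-1640/Albumax II medium, grown 72 h at 37C in low oxygen, then lysed with saponin/Triton-X containing SYBR Green and read by fluorescence.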
# * hit, by the source's call; i = inactive; [ ] = dose if it differs, or a comment. Shown is part of a subset that was picked to be rich in hits. Potency means the concentration at half of the fitted maximal effect.
SMILES,Pf Dd2 inh
COc1ccc(NC(=O)c2cc(CN3CCCC3)on2)cc1Cl,458%[5.79 µM]
CC(=O)N1C[C@@H]2CCCN3CCC[C@@H]([C@H]23)[C@H]1CCCC(=O)N1CCN(C)CC1,-25%
c1cn(-c2ccc(-c3nccn3C[C@@H]3CCCO3)cc2)cn1,-10%
O=C1NCCN1C1CCN(S(=O)(=O)c2cccs2)CC1,15%
COc1cccc(-c2cc(-c3ccc(=O)[nH]c3)c3cncn3c2)c1,i
COc1ccc(Cl)cc1NC(=O)CCC1CCCN(C(=O)Cn2cccn2)C1 (stereo not drawn),-8%
O=C(Nc1ccc([C@@H](O)[C@H]2COCC(=O)N2Cc2ccc(F)cc2)cc1)c1ccccc1,i
CN(Cc1ccccc1)C(=O)[C@H]1CCC[C@H]1NC(=O)c1ccncc1,-19%
O=C(NCCCN1CCCC1=O)C1Cn2cccc2C(=O)N1Cc1cccnc1 (stereo not drawn),4%
CSCC(=O)N[C@H]1CCN2C(=O)c3ccc(Cl)cc3NC(=O)[C@@H]2C1,21%[44.1 µM]
COC(=O)[C@@H]1Cc2c([nH]c3ccccc23)[C@H]2C[C@H](NCCNC(C)=O)C[C@@H](c3ccc(C(F)(F)F)cc3)N21,-1%
O=C(NCC1CC1)c1ccc2c(c1)C1(CCN(CC3CC3)C1)CN2Cc1ccccc1 (stereo not drawn),-2%[44.1 µM]
COc1ccc2nc3n(c2c1)[C@@H](CNCc1ccc(C(=O)O)cc1)COC3,13%[44.1 µM]
CC(=O)N1CCC(N2CC3(C2)C(=O)N(Cc2ccccc2Cl)C(=O)[C@@H]2C[C@@H](O)CN23)CC1,7.1µM*
Cc1ccc(C(=O)N2CCC(C(NC(=O)C(C)C)C(=O)NCC(C)C)CC2)cc1 (stereo not drawn),i
O=C(c1cc[nH]c1)N1CCN(c2nc3ccccc3s2)CC(O)C1 (stereo not drawn),7%
COc1ccc(Br)c2c1-c1nc(NC(=O)c3ccccc3F)sc1C2,47%
COc1ccc(C(=O)N[C@H]2C[C@@H](c3nc(-c4ccccc4)no3)N(C)C2)cc1,i
CCOc1ccc(-c2cccc(NS(=O)(=O)c3ccc(F)cc3F)c2)nn1,59%[0.594 µM]
Cc1nc(CN2C(=O)OC3(CCN(C(=O)Cc4ccccc4)CC3)C2(C)c2ccccc2)cs1 (stereo not drawn),-1%
C#CCNC(=O)C1CCc2nnc(CNC(=O)NC(C)C)n21 (stereo not drawn),24%
CN1CCC2(C1)CN(Cc1ccccc1)c1ccc(C(=O)NCC3CC3)cc12 (stereo not drawn),13%[44.1 µM]
CCN(C(=O)Cn1cnc2onc(-c3ccc(F)cc3)c2c1=O)c1cc(C)ccc1C,10µM*
CC(=O)Nc1ccc(CN2C(=O)OC3(CCN(Cc4ccc(C(C)C)cc4)CC3)C2(C)c2ccccc2)cc1 (stereo not drawn),-14%
COc1ccc(/C=C/c2ccc3c(c2)C(=O)N2C[C@@H](NC(=O)CC(C)(C)CC(=O)O)C[C@H]2C(=O)N3)cc1,14µM*
SMILES,Pf Dd2 inh
CCN(CC)CCCNc1cc(-c2ccccc2)nc(C)n1,-27%
CC1Oc2ccc(NS(=O)(=O)c3ccc(Cl)cc3)cc2CN(Cc2ccccc2F)C1=O (stereo not drawn),-17%
CCCNC(=O)N[C@@H]1C[C@H](Cn2cc(C3CC3)nn2)[C@@H](O)[C@H]1O,-1%[44.1 µM]
O=C(CC1COCCN1C(=O)c1ccc2nccnc2c1)N1CCCC1 (stereo not drawn),19%
CC1(C)[C@H](Cc2cc(-c3ccc(F)cc3)on2)C[C@@H]1NCc1cccnc1,7.9µM*
Cc1nc(-c2c3n(c(=O)n(CC(=O)Nc4cccc(Cl)c4C)c2=O)CCCC3)no1,-6%
Cc1cccc(C(=O)Nc2cccc(-c3ccc(N4CCN(C)CC4)nn3)c2)c1,13µM*
CC(C)CN1C(=O)COC[C@@H]1[C@H](O)c1ccc(NC(=O)c2ccco2)cc1,i
Cc1noc(C)c1-c1cn(CCNS(=O)(=O)c2ccc(Cl)cc2)nn1,-21%
N#Cc1cccc(CN2C[C@H](O)C[C@H]2c2nc(CS(=O)(=O)c3ccc(F)cc3)no2)c1,i
CNC(=O)[C@@H]1CN(C(=O)c2cc3ccccc3[nH]2)C[C@H]1COC,-10%
CCN1CCN(c2cc(C)c3cc(NC(=O)c4cccc(Cl)c4)ccc3n2)CC1,1.6µM*
Cc1ccc(-c2nc3c(cnn3-c3ccccc3)c(=O)n2-c2ccc(Cl)cc2)cc1,i
COc1ccc(C(=O)N[C@@H]2C=C[C@@H](c3c(C)nn(-c4ccc(C)c(Cl)c4)c3C)C2)cc1,4.5µM*
O=C1NCCCCCCN(C(=O)c2ccoc2)[C@H]2C[C@H](c3nc(-c4cccnc4)no3)C[C@@H]12,i
O=C1CC(c2ccccc2)N(Cc2ccncc2)CCCN(C(=O)c2ccc3ccccc3n2)CCN1 (stereo not drawn),-7%
CC1CCC(NC(=O)CN2C(=O)NC3(CCCCC3)C2=O)CC1 (stereo not drawn),22%
O=C1CCCCC(C(=O)NCCCN2CCc3ccccc3C2)N1 (stereo not drawn),-13%
COc1ccc(C(=O)N2CCCn3nc(C)c(-c4ccccc4-c4ccccc4)c32)cc1,10µM*
NC(=O)CCN1CCc2onc(-c3ccccc3F)c2C1,5%
COc1ccccc1N1CCN(S(=O)(=O)c2cc3[nH]c(=O)c(=O)[nH]c3cc2C)CC1,-7%
O=C(NCc1ccccc1)N1CCN(C(=O)N2CC3CC(C2)[C@H]2CCCC(=O)N2C3)CC1 (stereo partly drawn),-16%
CNC(=O)[C@@H]1CN(C(=O)c2c[nH]c3ccccc23)C[C@H]1C1CCN(C)CC1,7%
c1cc(-c2nc3c(c(NCc4cn5c(n4)SCC5)n2)CCNCC3)ccn1,-3%
O=C(c1ccc(Cl)nc1)N1CCc2nc(-c3ccc(Cl)cc3)nc(-c3ccccc3)c2C1,-24%
SMILES,Pf Dd2 inh
O=C(c1ccc(F)cc1)N1CC(Oc2cccc(-c3nc(-c4ccccc4)no3)c2)C1,1%[5.79 µM]
Cc1ccc(Nc2c(-c3ccsc3)nc3cccc(C)n23)cc1,-1%
COc1cccc(-c2cc(C3CCN(C(=O)Nc4cccc(Cl)c4C)CC3)[nH]n2)c1,i
COCc1ccc(C(=O)N2CCn3nc(CCC(=O)NC4CC4)cc3C2)o1,10%
O=C(Nc1ccc2c(N3CCOCC3)ncnc2c1)c1ccc(F)c(Cl)c1,2.5µM*
COc1ccccc1OCc1nc2c(n1Cc1ccccc1)C(=O)N(Cc1ccccc1F)CCN2,i
Cc1ccccc1-c1noc(CNC(C)c2ccc(-n3cncn3)cc2)n1 (stereo not drawn),2%
CCn1ccc(C(=O)N2CCC(F)(c3nc(-c4ccncc4)no3)CC2)n1,-8%
O=C(c1ccccc1)N1CCC2(CN[S+](=O)([O-])c3ccccc3N2)C1 (stereo not drawn),15%
COC(=O)[C@@H]1Cc2ncn(Cc3ccc(Cl)cc3)c2CN1Cc1cccc(C#N)c1,11µM*
CCC1=Nc2cc(C(=O)NCc3ccc(F)cc3)ccc2Sc2ccc(C)cc21,5.6µM*
CCCn1ccc2sc(C)c(C(=O)NCc3ccc(F)cc3)c2c1=O,-9%
Clc1cc(Cl)cc(NC2CNC2)c1,22µM*
O=C(CCS(=O)(=O)c1ccccc1)N(Cc1cccnc1)c1nc2ccc(F)cc2s1,i
CCC[C@@H]1CN(S(=O)(=O)c2ccc(OC(F)F)cc2)C[C@H]1N(C)C,5.6µM*
CCCN1CCC2(Cc3ccccc3CN(C(=O)CCCC(=O)O)C2)C1 (stereo not drawn),-2%
Cc1cccc(Nc2nnc(-c3ccc(C)c(S(=O)(=O)N4CCCCC4)c3)c3ccccc23)c1,36%
